The source of these data is PubChem BioAssay.

The structures appear in SMILES notation. Results filed as inconclusive are left out. Active and inactive are the calls of the source.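 The calls were made as follows, unless noted: active = cell viability at or below a set limit in both duplicate runs, the limit being the all-compound median minus 4 SD (cut at about 23% in these data, passing the limit was not always enough); inconclusive = no clear call, values can overlap the other calls; inactive = the rest.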

Experiment [1] can be described thus: Her2 expression decrease, cell viability multiplex – SKBR3 breast tumor cells, AlphaScreen, ATP viability, primary screen (AID 461;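 active = Her2 level under about 52% in both replicate screens, with viability over 70% of control, limit read from the data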;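 as to Her2 level: lower value means less Her2 protein in the cells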;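 as to viability: percent of carrier control wells set as 100% viability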). The following applies: SKBR3 Her2 protein level, 18-24 h, measured here: SKBR3 viability, ATP luminescence, at 10 µM. A general note: In Alpha technology, singlet oxygen from a donor bead excites a nearby acceptor bead.
Experiment [2] deals with Receptor tyrosine-protein kinase erbB-2 (Homo sapiens) (UniProt P04626). Described as above. The conditions noted are these: 18-24 h, at 10 µM, stronger effect = lower value.
Chain of Receptor tyrosine-protein kinase erbB-2 (Homo sapiens) (P04626 whole entry, looked up): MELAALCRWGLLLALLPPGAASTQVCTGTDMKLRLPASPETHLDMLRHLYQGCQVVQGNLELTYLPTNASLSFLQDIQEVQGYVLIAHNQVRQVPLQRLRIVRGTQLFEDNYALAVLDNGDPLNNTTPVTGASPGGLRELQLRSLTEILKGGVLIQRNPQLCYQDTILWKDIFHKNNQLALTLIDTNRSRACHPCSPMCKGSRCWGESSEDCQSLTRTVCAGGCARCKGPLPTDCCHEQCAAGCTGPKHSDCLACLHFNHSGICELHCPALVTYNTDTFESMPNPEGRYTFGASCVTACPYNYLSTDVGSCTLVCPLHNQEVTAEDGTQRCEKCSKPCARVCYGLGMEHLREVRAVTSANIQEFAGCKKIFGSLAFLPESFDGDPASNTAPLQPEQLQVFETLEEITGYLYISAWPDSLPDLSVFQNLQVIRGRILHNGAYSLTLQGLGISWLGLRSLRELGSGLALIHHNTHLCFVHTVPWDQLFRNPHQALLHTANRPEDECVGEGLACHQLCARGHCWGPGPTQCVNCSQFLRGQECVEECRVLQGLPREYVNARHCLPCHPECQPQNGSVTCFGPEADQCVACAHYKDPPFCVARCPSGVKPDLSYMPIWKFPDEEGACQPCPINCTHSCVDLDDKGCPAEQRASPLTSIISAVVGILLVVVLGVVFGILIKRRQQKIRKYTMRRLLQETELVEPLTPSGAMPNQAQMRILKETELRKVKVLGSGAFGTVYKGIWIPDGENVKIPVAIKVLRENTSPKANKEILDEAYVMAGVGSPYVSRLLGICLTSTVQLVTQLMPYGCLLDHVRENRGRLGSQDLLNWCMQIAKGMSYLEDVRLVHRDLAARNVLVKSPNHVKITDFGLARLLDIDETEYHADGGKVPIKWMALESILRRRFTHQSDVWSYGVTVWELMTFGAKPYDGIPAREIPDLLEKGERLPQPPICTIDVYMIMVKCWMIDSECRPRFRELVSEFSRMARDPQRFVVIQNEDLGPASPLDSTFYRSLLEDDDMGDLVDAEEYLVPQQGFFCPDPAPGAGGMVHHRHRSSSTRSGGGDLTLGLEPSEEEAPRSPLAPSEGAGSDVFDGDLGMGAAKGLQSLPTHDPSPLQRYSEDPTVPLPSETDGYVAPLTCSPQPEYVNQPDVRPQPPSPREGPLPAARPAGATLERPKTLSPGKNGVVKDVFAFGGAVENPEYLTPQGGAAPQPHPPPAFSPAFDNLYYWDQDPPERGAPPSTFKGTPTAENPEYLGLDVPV
Experiment [3] can be described thus: reduced viability of SK-BR-3 breast cancer cells – cell-based, 24 h, human, pilot screen (AID 572;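 active = viability at or below 10% of carrier control in both of two separate runs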;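 also: compound exposure lasted between 18 and 24 h rather than exactly 24 h; 100% = carrier-treated control wells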). The following applies: SK-BR-3 viability, CellTiter-Glo luminescence, at 10 µM, stronger effect = lower value. On the technique in general: In ATP-based viability assays light output follows the ATP content of the culture.
Experiment [4] is described as follows: HUVEC growth inhibition – cell-based, human, primary screen (AID 575;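 active = viability at or below 30% in both replicate assays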;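 also: 100% = median of untreated cell wells with 0.1% DMSO on each plate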). The conditions noted are these: HUVEC proliferation, CellTiter-Glo luminescence, 72 h; at 10 µM; stronger effect = lower value.
The nature of experiment [5]: H69AR cell proliferation blockers – human, duplicate replicates, primary screen (AID 580;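 active = viability at or under a set limit in both replicates, limit being median viability minus 3 SD, cut at about 48% in these data, passing the limit was not always enough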;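 also: 100% = mean luminescence of untreated wells and 0% = no signal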). The following applies: H69AR lung tumor cells viability, ATP luminescence, 72 h; at 10 µM; stronger effect = lower value.
A short description of experiment [6]: MRP1 drug-resistance reversers in H69AR cells – cell-based, doxorubicin co-treatment, pilot screen (AID 601;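 active = viability loss from added drug above about 55%, and viability with drug at most 40%, in both replicates, limit read from the data, passing the limit was not always enough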). The conditions noted are these: CellTiter-Glo, 72 h, at 10 µM; for differential viability (reversal): stronger effect = higher value.
A short description of experiment [7]: yeast transport mutant growth inhibition pilot in 384-well plates, post-Golgi transport modulator project (AID 636; in the data active = inhibition above about 31%). The conditions noted are these: absorbance 615 nm, about 18 h, stronger effect = higher value.
The nature of experiment [8]: growth suppression of yeast trafficking mutant, preliminary HTS, modulators of trafficking downstream of Golgi apparatus project, 1536-format plate, OD 615 nm (AID 637; in the data active = inhibition above about 30%). The following applies: yeast transport mutant growth, absorbance 615 nm, 18 h; stronger effect = higher value.
Experiment [9] can be described thus: S. cerevisiae growth inhibition in permissive medium (OD615), pilot counter-assay for S. cerevisiae lifespan shortening project, permissive growth control (AID 705;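 active = growth inhibition above 25% in both replicates, a cutoff set 3 SD above the mean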). The following applies: OD615, 24 h, at 10 µM, stronger effect = higher value.
A short description of experiment [10]: S. cerevisiae growth inhibition in restrictive medium, OD615, pilot screen, restrictive growth control, yeast lifespan reduction project (AID 706;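 active = growth inhibition above a set limit, 3 SD over mean compound inhibition, in both replicates, cut at about 43% in these data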;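 also: modified DeaD lifespan yeast strain shifted to restrictive glucose medium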). The following applies: OD615, 48 h, at 10 µM, stronger effect = higher value.
Experiment [11] can be described thus: doxorubicin toxicity protection in MRP-1 cells – H69AR cells, CellTiter-Glo, duplicate, MRP-1 activator project, pilot screen (AID 807;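 active = viability increase at or above a cutoff of the median across tested compounds plus 3 SD, cut at about 8.5% in these data, passing the limit was not always enough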;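 also: compound pretreatment 18-22 h then 72 h combined with doxorubicin; 0% = doxorubicin alone and 100% = vehicle without doxorubicin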). The following applies: H69AR viability with doxorubicin, CellTiter-Glo luminescence; at 10 µM; stronger effect = higher value.
Experiment [12] is described as follows: viability of HCT116 without oncogenic beta-catenin – human colon tumor cells, pilot screen (AID 823).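 Also: 0% = wells killed by 20 µM Hyamine and 100% = untreated DMSO cell wells.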 The following applies: HCT116 beta-catenin knockout viability, CellTiter-Glo, 60 h; at 10 µM; stronger effect = lower value.
Experiment [13] is described as follows: viability of PTEN-null HCT116 cells – cell-based, HCT116 clonal line, CellTiter-Glo, pilot screen (AID 824;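 active = viability at or below 27.92% in each of two runs, the all-compound median minus 4 SD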;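 also: 0% = 20 µM Hyamine control and 100% = vehicle cell control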). The conditions noted are these: HCT116 PTEN-deleted viability, 60 h, at 10 µM, stronger effect = lower value.
Experiment [14] can be described thus: RAM signaling pathway blockade in yeast – S. cerevisiae, Pdr1DBD-CYC8 efflux-inhibited sensitized strain, primary screen (AID 1298;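 active = RAM network inhibition above 8.4% in each of two replicates, 3 SD over the compound average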;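 also: 0% = DMSO untreated cells without growth and 100% = 10 µM 1-NA-PP1 full growth; higher means more yeast growth rescued from 5-FOA killing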). The conditions noted are these: S. cerevisiae cbk1-as DSE1-URA3 strain, 5-FOA growth OD615, 2 d; at 50 µM; stronger effect = higher value.
Experiment [15] in a line: RAM pathway blockade in budding yeast – dse1pr::URA3 reporter, 5-FOA selection, pilot screen (AID 869;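 active = inhibition over a set limit, the all-compound mean plus 3 SD, in both replicate runs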;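 also: 0% = DMSO wells with no growth and 100% = 10 µM 1-NA-PP1 with full growth; RAM network block rescues cells from 5-FOA so hits raise OD615 growth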). The following applies: S. cerevisiae dse1pr::URA3 5-FOA growth, OD615, 2 d; at 10 µM; stronger effect = higher value; strain carries analog-sensitive mutant Cbk1 kinase.
Where [16] appears, read: H69AR cells + 2 uM doxorubicin, measured here: viability with 2 uM doxorubicin, stronger effect = lower value.
[17] abbreviates: H69AR cells, compound alone cytotoxicity.

For orientation: viability means a read-out of living cells in per cent, often relative to untreated cells. Broadly, the inhibition is the relative decrease from the control value, in per cent. `O=C(NC1CCCc2ccccc21)c1ccc(CNc2c(N3CCOCC3)c(=O)c2=O)cc1` (stereo not drawn): the viability in experiment [1] is 86.5%; in experiment [3] it was 86.5% (inactive); in [4], 95.5% (inactive); in experiment [5] it was 91.7% (inactive); in [6] (setting [16]), 77.5%; in [6] (setting [17]) it was 91.7%. For the same molecule, the viability in [12] was 89.1% (inactive); in [13], 59.3% (inactive). The Her2 level in [2] was 100% (inactive). Besides, the differential viability (reversal) in [6] (H69AR cells + 2 uM doxorubicin) is 14.2% (inactive). The inhibition in [7] is 1.79% (inactive); in [8], 2.67% (inactive). The growth inhibition is -3.71% (inactive) in experiment [9] and -2.73% (inactive) in [10]. In addition, in experiment [11], the viability increase is -3.89% (inactive). In experiment [14], the RAM network inhibition is 6.53% (inactive).

As for `CCC(C)NC(=O)C1c2cc(OC)c(OC)cc2C(=O)N(C)C1c1ccc(OC)cc1` (stereo not drawn), the viability in [1] is 96%; in [3], 96% (inactive); in [4] it was 108% (inactive); in [5], 108% (inactive); in experiment [6] (setting [16]), 97.6%; in [6] (setting [17]), 108%. Besides, the viability was 96% (inactive) in experiment [12] and 95.3% (inactive) in experiment [13]. For the same molecule, in [2], the Her2 level was 90% (inactive). In addition, the differential viability (reversal) in experiment [6] (H69AR cells + 2 uM doxorubicin) was 10.2% (inactive). Further, the inhibition is -8.77% (inactive) in experiment [7], -10.2% (inactive) in experiment [8] and 0.92% (inactive) in experiment [15]. Moreover, the values for the growth inhibition in experiment [9] and in [10] were -5.75% (inactive) and -9.85% (inactive), respectively. Also, in experiment [11], the viability increase was -1.38% (inactive). Also, the RAM network inhibition in experiment [14] is 0.81% (inactive).

In the case of `Cc1nc2sc(C(c3cccs3)N3CC(C)CC(C)C3)c(O)n2n1` (stereo not drawn), the viability in experiment [1] is 89.5%; in [3] it was 89.5% (inactive); in experiment [4] it was 108% (inactive); in experiment [5] it was 95.2% (inactive); in [6] (setting [16]) it was 93.8%; in [6] (setting [17]) it was 95.2%. For the same molecule, the viability is 107% (inactive) in experiment [12] and 95.2% (inactive) in [13]. Further, the Her2 level in [2] is 92% (inactive). Further, the differential viability (reversal) in [6] (H69AR cells + 2 uM doxorubicin) was 1.38% (inactive). For the same molecule, the inhibition in [7] is -0.27% (inactive); in experiment [8], 8.85% (inactive); in experiment [15], 1.53% (inactive). Further, the growth inhibition in [9] is -11.2% (inactive); in experiment [10], -10.1% (inactive). The viability increase in experiment [11] was -2.1% (inactive). In addition, in [14], the RAM network inhibition is 5.64% (inactive).

For the molecule `O=C1CCCC2=C1C(c1cccc(Br)c1)n1nc(-c3ccco3)nc1N2` (stereo not drawn), the viability in experiment [1] is 95.5%; in experiment [3], 95.5% (inactive); in experiment [4], 80.6% (inactive); in experiment [5], 103% (inactive); in experiment [6] (setting [16]), 100%; in experiment [6] (setting [17]) it was 103%. For the same molecule, the values for the viability in [12] and in [13] were 81.5% (inactive) and 76.5% (inactive), respectively. The Her2 level in [2] was 73% (inactive). Moreover, the differential viability (reversal) in experiment [6] (H69AR cells + 2 uM doxorubicin) is 2.4% (inactive). Besides, the inhibition was -1.73% (inactive) in experiment [7] and -2.95% (inactive) in experiment [8]. Also, the growth inhibition is -11.7% (inactive) in [9] and -0.21% (inactive) in [10]. Moreover, the viability increase in experiment [11] is -2.06% (inactive). The RAM network inhibition in experiment [14] is 0.99% (inactive).

With `O=C(NCCCN1CCOCC1)c1ccc(CS(=O)(=O)c2c(Cl)cccc2Cl)o1`, the viability in [1] was 90.5%; in experiment [3], 90.5% (inactive); in experiment [4], 88.8% (inactive); in experiment [5], 92.3% (inactive); in experiment [6] (setting [16]), 94.3%; in [6] (setting [17]), 92.3%. The figures for the viability in [12] and in experiment [13] were 101% (inactive) and 92.3% (inactive), respectively. For the same molecule, the Her2 level in [2] was 102% (inactive). The differential viability (reversal) in experiment [6] (H69AR cells + 2 uM doxorubicin) is -2.01% (inactive). Besides, the results for the inhibition in experiment [7], in experiment [8] and in [15] were -0.67% (inactive), -0.5% (inactive) and 1.61% (inactive), respectively. Further, the growth inhibition in [9] is -11.8% (inactive); in experiment [10], -17.8% (inactive). Further, in experiment [11], the viability increase was -1.26% (inactive). Also, the RAM network inhibition in [14] was 5% (inactive).
